Reference: PubChem BioAssay (NCI)
Several values for one entry are separate records, joined by “and”; a condition that tells them apart may be missing. Equal values may be shown once. Compounds without any hit were thinned out: in the full panel of roughly 83,000, 20% have a hit.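 96-well plates, one dose, 48 hours. Percent growth reported; active if below 10.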 Activity calls are given as the source filed them.

How the values were obtained:
Assay in all cases: NCI-60 one-dose screen, 48 h (100 = growth as untreated, 0 = no growth, -100 = all killed)
Details in all cases: 10 µM unless noted
NCI-H23 lung = tested on: NCI-H23 lung
NCI-H226 lung = tested on: NCI-H226 lung
NCI-H322M lung = tested on: NCI-H322M lung
HOP-62 NSCLC = tested on: HOP-62 NSCLC
NCI-H460 lung = tested on: NCI-H460 lung
HOP-92 NSCLC = tested on: HOP-92 NSCLC
NCI-H522 lung = tested on: NCI-H522 lung
A549/ATCC NSCLC = tested on: A549/ATCC NSCLC
786-0 renal = tested on: 786-0 renal
COLO 205 colon = tested on: COLO 205 colon
DU-145 prostate = tested on: DU-145 prostate
K-562 leukemia = tested on: K-562 leukemia
MALME-3M melanoma = tested on: MALME-3M melanoma
MDA-MB-231 breast = tested on: MDA-MB-231 breast
RXF 393 renal = tested on: RXF 393 renal
SF-268 CNS = tested on: SF-268 CNS
SF-295 CNS = tested on: SF-295 CNS
SF-539 CNS = tested on: SF-539 CNS
UACC-257 melanoma = tested on: UACC-257 melanoma
M14 melanoma = tested on: M14 melanoma

Measured: growth

COc1ccc(N(CC(=O)NCCC[Te]c2ccccc2)C(=O)c2ccccc2)cc1
active: NCI-H23 lung 0.588% | NCI-H322M lung 4.82% | NCI-H460 lung -1.52% | HOP-92 NSCLC -9.19% | NCI-H522 lung -9.72% | A549/ATCC NSCLC 2.78% | SF-295 CNS -7.61%
inactive: NCI-H226 lung 52.7% | HOP-62 NSCLC 15.8% | 786-0 renal 75.3% | COLO 205 colon 89.2% | DU-145 prostate 66.6% | K-562 leukemia 56.1% | MALME-3M melanoma 129% | MDA-MB-231 breast 14.2% | RXF 393 renal 133% | SF-268 CNS 39.2% | SF-539 CNS 31.4% | UACC-257 melanoma 95.4% | M14 melanoma 32.1%

CCN(CC)CCn1c(=O)n(C)c2ccccc21
inactive: NCI-H23 lung 97.4% | NCI-H226 lung 102% | NCI-H322M lung 106% | HOP-62 NSCLC 107% | NCI-H460 lung 106% | HOP-92 NSCLC 93.7% | NCI-H522 lung 108% | A549/ATCC NSCLC 105% | 786-0 renal 111% | COLO 205 colon 109% | DU-145 prostate 109% | K-562 leukemia 103% | MALME-3M melanoma 103% | MDA-MB-231 breast 119% | RXF 393 renal 106% | SF-268 CNS 101% | SF-295 CNS 111% | SF-539 CNS 98.1% | UACC-257 melanoma 97.5% | M14 melanoma 108%

CC1(C)N(Nc2ccccc2)C(=O)C2CCCN21 (stereo not given)
active: K-562 leukemia 8.29% | M14 melanoma 10%
inactive: NCI-H23 lung 97.2% | NCI-H226 lung 84.6% | NCI-H322M lung 87.4% | HOP-62 NSCLC 76.1% | NCI-H460 lung 99.8% | HOP-92 NSCLC 52.7% | NCI-H522 lung 53.2% | A549/ATCC NSCLC 79.4% | 786-0 renal 33.4% | COLO 205 colon 104% | DU-145 prostate 16.8% | MALME-3M melanoma 84.2% | MDA-MB-231 breast 89.6% | RXF 393 renal 116% | SF-268 CNS 39.5% | SF-295 CNS 84.5% | SF-539 CNS 89.3% | UACC-257 melanoma 89.2%

Cc1nc2ccccc2c(=O)n1-c1ccccc1F
inactive: NCI-H23 lung 100% | NCI-H226 lung 96.6% | NCI-H322M lung 111% | HOP-62 NSCLC 81.6% | NCI-H460 lung 105% | HOP-92 NSCLC 87.5% | NCI-H522 lung 88.1% | A549/ATCC NSCLC 76.2% | 786-0 renal 103% | COLO 205 colon 98.3% | DU-145 prostate 109% | K-562 leukemia 104% | MALME-3M melanoma 112% | MDA-MB-231 breast 107% | RXF 393 renal 96.5% | SF-268 CNS 100% | SF-295 CNS 98.3% | SF-539 CNS 95.4% | UACC-257 melanoma 77% | M14 melanoma 99.4%

O=[N+]([O-])c1ccc2scc3c4ccccc4nc-3c2c1
inactive: NCI-H23 lung 30.7% | NCI-H322M lung 58.1% | NCI-H460 lung 42.7% | A549/ATCC NSCLC 18.9% | SF-295 CNS 84.7%
active: NCI-H226 lung -32.4% | HOP-62 NSCLC 2.95% | HOP-92 NSCLC -61.8% | NCI-H522 lung -88.8% | 786-0 renal -82.9% | COLO 205 colon -55.6% | DU-145 prostate -7.89% | K-562 leukemia 3.96% | MALME-3M melanoma -45% | MDA-MB-231 breast -76.1% | RXF 393 renal -96.8% | SF-268 CNS -0.718% | SF-539 CNS -45% | UACC-257 melanoma -59.9% | M14 melanoma -54.8%

Nc1c(Cl)c(Cl)nc(C(=O)O)c1Cl
inactive: NCI-H23 lung 104% | NCI-H226 lung 102% | NCI-H322M lung 80.8% | HOP-62 NSCLC 86.9% | NCI-H460 lung 102% | HOP-92 NSCLC 106% | NCI-H522 lung 98.6% | A549/ATCC NSCLC 108% | 786-0 renal 103% | COLO 205 colon 117% | DU-145 prostate 120% | K-562 leukemia 83.8% | MALME-3M melanoma 83.5% | MDA-MB-231 breast 106% | RXF 393 renal 136% | SF-268 CNS 111% | SF-295 CNS 98.6% | SF-539 CNS 84.9% | UACC-257 melanoma 108% | M14 melanoma 104%

O=C(NCCCN1CC1)Nc1cccc2ccccc12
inactive: NCI-H23 lung 104% and 92.7% | NCI-H226 lung 102% and 92.4% | NCI-H322M lung 116% and 102% | HOP-62 NSCLC 48.9% and 87.9% | NCI-H460 lung 109% and 91% | HOP-92 NSCLC 90.5% | NCI-H522 lung 108% and 79.1% | A549/ATCC NSCLC 97.3% and 91.6% | 786-0 renal 108% and 103% | COLO 205 colon 106% and 103% | DU-145 prostate 104% and 102% | K-562 leukemia 86.4% | MALME-3M melanoma 75.8% and 104% | MDA-MB-231 breast 94.3% and 105% | RXF 393 renal 108% and 107% | SF-268 CNS 83.5% and 96.9% | SF-295 CNS 114% and 88.2% | SF-539 CNS 93.7% and 113% | UACC-257 melanoma 96.9% and 94.2% | M14 melanoma 99.6% and 98.8%

CC[PH+](CC)CC.O=COC1OC([S-])C(OC=O)C(OC=O)C1OC=O.[Au+] (stereo not given)
active: NCI-H23 lung -57.3% | NCI-H226 lung -66.7% | NCI-H322M lung -95.9% | HOP-62 NSCLC -83.1% | NCI-H460 lung -59% | HOP-92 NSCLC -86.8% | NCI-H522 lung -75% | A549/ATCC NSCLC -76.6% | 786-0 renal -83.4% | COLO 205 colon -84.9% | DU-145 prostate -43.7% | K-562 leukemia -6.71% | MALME-3M melanoma -92.1% | MDA-MB-231 breast -76.3% | RXF 393 renal -91% | SF-268 CNS -78.5% | SF-295 CNS -16.3% | SF-539 CNS -99.2% | UACC-257 melanoma -83.6% | M14 melanoma -63.1%

[N-]=[N+]=CC(=O)CCC(=O)C=[N+]=[N-]
inactive: NCI-H23 lung 105% | NCI-H226 lung 100% | NCI-H322M lung 95.8% | HOP-62 NSCLC 92.6% | NCI-H460 lung 112% | HOP-92 NSCLC 90.6% | NCI-H522 lung 110% | A549/ATCC NSCLC 113% | 786-0 renal 99.3% | COLO 205 colon 117% | DU-145 prostate 127% | K-562 leukemia 83.9% | MALME-3M melanoma 96.3% | MDA-MB-231 breast 103% | RXF 393 renal 124% | SF-268 CNS 121% | SF-295 CNS 106% | SF-539 CNS 88.3% | UACC-257 melanoma 137% | M14 melanoma 102%

C#COc1cccc(Nc2ncnc3cc(NC(=O)CF)ccc23)c1
inactive: NCI-H23 lung 81.4% [6.25 µM] | NCI-H226 lung 83.4% [6.25 µM] | NCI-H322M lung 70.5% [6.25 µM] | HOP-62 NSCLC 30.3% [6.25 µM] | NCI-H460 lung 21.4% [6.25 µM] | HOP-92 NSCLC 47.7% [6.25 µM] | A549/ATCC NSCLC 40% [6.25 µM] | 786-0 renal 30.7% [6.25 µM] | COLO 205 colon 13.2% [6.25 µM] | DU-145 prostate 76.1% [6.25 µM] | MALME-3M melanoma 60.9% [6.25 µM] | MDA-MB-231 breast 50.9% [6.25 µM] | RXF 393 renal 84.4% [6.25 µM] | SF-268 CNS 51.8% [6.25 µM] | SF-295 CNS 29.9% [6.25 µM] | SF-539 CNS 29.3% [6.25 µM] | UACC-257 melanoma 40.4% [6.25 µM] | M14 melanoma 18.7% [6.25 µM]
active: NCI-H522 lung -25.3% [6.25 µM] | K-562 leukemia 7.01% [6.25 µM]

C[C@]12CC[C@H]3[C@@H](C[C@@H]4SC(Nc5cccc(F)c5)=N[C@@]45CC(=O)CC[C@]35C)[C@@H]1CCC2=O
active: NCI-H522 lung -43.7% | 786-0 renal -13.9% | K-562 leukemia -0.515% | RXF 393 renal -28.4% | SF-295 CNS -18.8% | SF-539 CNS -5.93%
inactive: NCI-H23 lung 55.1% | NCI-H226 lung 71.9% | NCI-H322M lung 55.8% | HOP-62 NSCLC 20.4% | NCI-H460 lung 52% | HOP-92 NSCLC 68.9% | A549/ATCC NSCLC 35.4% | COLO 205 colon 47.6% | DU-145 prostate 17.2% | MALME-3M melanoma 22.8% | MDA-MB-231 breast 38.2% | SF-268 CNS 55.7% | UACC-257 melanoma 73% | M14 melanoma 44.8%

CC12CCC3C(CCC4CC(O)CCC43C)C1CCC2=O (stereo not given)
inactive: NCI-H23 lung 98.4% | NCI-H226 lung 98.1% | NCI-H322M lung 102% | HOP-62 NSCLC 95.8% | NCI-H460 lung 100% | HOP-92 NSCLC 74.5% | NCI-H522 lung 61.9% | A549/ATCC NSCLC 94.2% | 786-0 renal 78.1% | COLO 205 colon 130% | DU-145 prostate 103% | K-562 leukemia 103% | MALME-3M melanoma 102% | MDA-MB-231 breast 111% | RXF 393 renal 133% | SF-268 CNS 116% | SF-295 CNS 94.8% | SF-539 CNS 99.1% | M14 melanoma 98.8%
active: UACC-257 melanoma -10.3%

O=C(O)C1C(C(=O)O)C2(Cl)C(Cl)=C(Cl)C1(Cl)C2(Cl)Cl (stereo not given)
inactive: NCI-H23 lung 96.8% and 100% | NCI-H226 lung 98.5% and 114% | NCI-H322M lung 106% and 117% | HOP-62 NSCLC 99.6% and 111% | NCI-H460 lung 101% and 111% | HOP-92 NSCLC 94.3% and 94.8% | NCI-H522 lung 97.2% and 123% | A549/ATCC NSCLC 104% and 95.8% | 786-0 renal 111% and 99.2% | COLO 205 colon 101% and 119% | DU-145 prostate 107% and 120% | K-562 leukemia 113% and 115% | MALME-3M melanoma 104% and 102% | MDA-MB-231 breast 111% and 102% | RXF 393 renal 103% and 130% | SF-268 CNS 105% and 106% | SF-295 CNS 101% and 113% | SF-539 CNS 88.5% | UACC-257 melanoma 102% and 104% | M14 melanoma 102% and 109%
